More than one record can exist for a structure, and the calls need not agree. Activity calls are given as the source filed them. The calls were made as follows: active = hit-call score of the fitted dose curve at least 0.9, where 1 is the maximum; inactive = score below 0.9.

This test in a line: ATG_NF_kB_CIS: Attagene CIS-FACTORIAL HepG2 Assay for human Nuclear Factor Kappa B (NF-kB) (AID 2282991). Conditions: HepG2 Attagene cis-factorial NF-kB reporter mRNA; actives raise or lower the signal. The essentials: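 Endpoint from a 52-component multiplexed HepG2 reporter panel: cis-regulated transcription units transiently transfected, 24 h dosing, reporter mRNA quantified by RT-PCR and capillary electrophoresis, scored as increase or decrease against DMSO.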
On to `CCCCC(CC)CN1C(=O)C2C3C=CC(C3)C2C1=O` (configuration not stated), for which the outcome was inactive.

As to `O=C(O)C1(C(=O)Nc2ccc(Cl)cc2Cl)CC1`, the result was inactive.

In the case of `COC(=O)c1ccccc1C(=O)O`, the compound was classed as inactive.

For `c1ccc(Nc2ccccc2)cc1`, the call was inactive.

Regarding `CCOC(=O)NCCOc1ccc(Oc2ccccc2)cc1`, the outcome was inactive.

A word on the AC50: it is the concentration giving half of the maximal activity seen. For the compound `CC(C)(c1ccc(O)cc1)c1ccc(O)cc1`, the AC50 is 56.9 µM (active) and the call was inactive.

In the case of `O=C(Nc1ccc([N+](=O)[O-])cc1Cl)c1cc(Cl)ccc1O`, the half-maximal activity concentration (AC50) is 1.17 µM (active).

Regarding `COC(=O)c1cccc(C)c1S(=O)(=O)NC(=O)Nc1nc(OCC(F)(F)F)nc(N(C)C)n1`, the compound was called inactive.

As for `CCCCOC(=O)[C@@H](C)Oc1ccc(Oc2ccc(C(F)(F)F)cn2)cc1`, the call was inactive.

For the compound `O=C(c1ccc(O)cc1O)c1ccc(O)cc1O`, the compound was classed as inactive.

On to `CC(C)(C)[C@@H](O)[C@@H](Cc1ccc(Cl)cc1)n1cncn1`, for which the compound was classed as inactive.

Regarding `c1ccc2[nH]c(-c3cscn3)nc2c1`, the compound was called inactive.

Turning to `CCOC(=O)C(C)Oc1ccc(Oc2nc3ccc(Cl)cc3o2)cc1` (configuration not stated), the call was inactive.

Take `CCC(C)OC(=O)N1CCCCC1CCO` (configuration not stated): the outcome was inactive.

Regarding `N#CSCSc1nc2ccccc2s1`, the AC50 was 3.07 µM (active) and the result was inactive.

With `CCN(Cc1c(F)cccc1Cl)c1c([N+](=O)[O-])cc(C(F)(F)F)cc1[N+](=O)[O-]`, the compound was called inactive.

Take `CC(C)CCCCCCc1ccc(O)cc1`: the AC50 was 11.1 µM (active) and the compound was classed as inactive.

For the compound `CCNc1nc(N)nc(Cl)n1`, the outcome was inactive.

As for `COC(=O)c1c(Cl)nn(C)c1S(=O)(=O)NC(=O)Nc1nc(OC)cc(OC)n1`, the result was inactive.

Consider `C[C@]12C[C@H](O)[C@H]3[C@@H](CCC4=CC(=O)CC[C@@]43C)[C@@H]1CC[C@@H]2C(=O)CO`, for which the compound was called inactive.

Take `C#C[C@]1(O)CC[C@H]2[C@@H]3CCC4=CC(=O)CC[C@@H]4[C@H]3CC[C@@]21CC`: the result was inactive.

In the case of `CCCN(CCC)c1c([N+](=O)[O-])cc(C(F)(F)F)c(N)c1[N+](=O)[O-]`, the concentration at half-maximal activity (AC50) was 50 µM (active).

On to `COC(=O)c1ccc(CNS(C)(=O)=O)cc1S(=O)(=O)NC(=O)Nc1nc(OC)cc(OC)n1`, for which the outcome was inactive.

Take `CCSC(=O)N(CC(C)C)CC(C)C`: the result was inactive.

Consider `CCCOC(=O)c1ccc(C(=O)OCCC)nc1`, for which the call was inactive.

With `COC(=O)c1ccccc1S(=O)(=O)NC(=O)Nc1nc(OC(F)F)cc(OC(F)F)n1`, the compound was called inactive.

Turning to `CCCCOC(=O)C(C)Oc1ccc(Oc2ccc(C(F)(F)F)cn2)cc1` (configuration not stated), the outcome was inactive.

As for `COc1nc(C)nc(NC(=O)NS(=O)(=O)c2ccccc2OCCCl)n1`, the compound was called inactive.

As to `O=C(c1ccccc1)C1CCCCC1`, the compound was called inactive.

(Values after PubChem BioAssay (EPA / NIEHS).)
